# Compound activity from PubChem.
# CCHF vOTU inh-1: blocks the CCHF virus ovarian tumor domain protease. CCHFV vOTU protease, Pep-AMC fluorescence. actives 0.55% (n = 370,000). inhibition, % at 11.5 µM. AID 651958; further: 0% = vehicle wells with enzyme and 100% = no enzyme wells
# GDH-TPI inh: GDH-TPI coupled enzyme inhibition counter-screen | inhibition, % at 4.8 µM | GDH-TPI coupled enzyme counterscreen, NADH absorbance | AID 588335 | actives 1.2% (n = 360,000);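 further: 0% = DMSO wells and 100% = wells lacking the enzyme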
# Vc quorum ag: quorum light induction in luxS cqsA deficient V. cholerae | V. cholerae BH1578 lux reporter, luminescence, 6 h | activation, % at 18.7 µM | actives 0.16% (n = 350,000) | AID 588436; in the data active means activation mostly above about 9.7%, no sharp cut-off
# FBA Mtb inh: inhibits M. tuberculosis FBA enzyme; P9WQA3; purified M. tuberculosis FBA, fluorescence read-out; inhibition, % at 1 µM; actives 2.3% (n = 360,000); in the data active means inhibition above about 27%;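 further: 0% = vehicle and 100% = reference inhibitor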
# Target sequence (P9WQA3 whole entry, looked up): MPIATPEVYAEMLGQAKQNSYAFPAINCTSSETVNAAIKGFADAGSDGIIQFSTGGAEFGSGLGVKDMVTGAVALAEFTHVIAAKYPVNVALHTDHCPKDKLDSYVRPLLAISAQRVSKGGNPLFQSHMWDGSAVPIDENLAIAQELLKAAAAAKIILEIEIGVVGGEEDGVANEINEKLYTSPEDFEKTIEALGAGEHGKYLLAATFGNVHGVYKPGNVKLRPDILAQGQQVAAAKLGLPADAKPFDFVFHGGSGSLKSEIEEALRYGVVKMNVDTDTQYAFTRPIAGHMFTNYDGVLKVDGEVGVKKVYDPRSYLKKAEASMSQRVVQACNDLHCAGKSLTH
# CCHF vOTU inh-2: CCHFV vOTU protease inhibition, confirmation; shares compounds with CCHF vOTU inh-1; inhibition, % at 11.5 µM; actives 17% (n = 1,900); Recombinant CCHFV vOTU, Pep-AMC fluorescence
# Starred values were filed as active, the others as inactive; i = inactive; . = not tested or not shown. The list is not random: actives were taken first. Their share in the collection is about 3.9%. Unless noted, no stated cut-off is given here; in the data, active means inhibition above about 30%; inactive means the rest.
SMILES,CCHF vOTU inh-1,GDH-TPI inh,Vc quorum ag,FBA Mtb inh,CCHF vOTU inh-2
O=S(=O)(Nc1cc(Sc2ncn[nH]2)c(O)c2ccccc12)c1ccccc1,104.6*,-3.1,0.9,-2.9,96.8*
Oc1ccc(N=Cc2ccc(OCc3ccccc3)cc2)cc1,93.6*,0.9,i,0.4,66.6*
Nc1cc(S(=O)(=O)O)cc2ccc(S(=O)(=O)O)cc12,43.9*,1.3,3.4,114.7*,-96.9
COc1ccccc1CNC(=O)C1CCC(CNc2c(N3CCC(C)CC3)c(=O)c2=O)CC1 (stereo not given),31.4*,-3.8,-0.5,1.1,-6.5
O=C1C=CC(=O)c2c(O)c(N3CCN(CCOCCO)CC3)c(Br)c(O)c21,111.1*,5.0,-0.8,-9.7,103.6*
CCc1nnc(NS(=O)(=O)c2ccc(NC(=O)/C=C/c3ccccc3Cl)cc2)s1,35.3*,7.3,0.4,-0.8,5.4
Cc1ccc(NC(=O)Cn2c3ccc(F)cc3c3nc4n(c(=O)c32)CCS4)cc1F,7.7,9.8,0.0,1.0,.
FC(F)(F)c1cccnc1Oc1ccc(C2=NCCS2)cc1,-8.4,7.6,i,-0.3,.
COc1cccc(-n2cnc3scc(-c4cccs4)c3c2=O)c1,4.6,4.2,-0.4,6.1,.
CCCCCCN1C[C@H](n2cc(COC(=O)c3ccccc3)nn2)[C@@H](O)C[C@@H]1c1ccc(Cl)cc1,32.4*,-4.7,-0.4,-2.5,10.8
CC(=O)Nc1nonc1NC(=O)c1ccc(F)cc1,3.7,-15.6,.,-0.1,.
COC(=O)[C@@]12C[C@@H](CC(=O)NCCC(C)C)C(=O)N(CCc3ccc(OC)c(OC)c3)C1=CCC(C)(C)C2,29.8*,.,.,.,1.9
Cc1c(C)c2ccc(OCC(=O)N3CCN(c4ccc(F)cc4)CC3)c(C)c2oc1=O,4.1,5.6,i,-5.5,.
COc1ccccc1C=NN1CCCCCC1,5.4,7.1,-0.4,1.9,.
COc1cccc(CNC(=O)CNC(=O)N2CC(=O)Nc3ccccc32)c1,6.8,-3.9,-0.3,4.8,.
O=C1C=C(NCc2ccccc2)c2ccccc2C1=O,63.6*,-10.4,i,-2.3,89.0*
CCCCCCCCN1C(=O)[C@@H](CC(=O)NCc2cccs2)C[C@@]2(C(=O)OC)C1=C[C@H](COCc1ccccc1)O[C@@H]2C,23.3,.,.,.,.
COc1cc(CN2CCN(C(C)C)C(CCO)C2)ccc1OCc1ccccc1 (stereo not given),30.0*,7.9,0.5,-1.2,-5.4
Cc1ccc(S(=O)(=O)N2[C@@H](c3ccc(Br)cc3)C(C(=O)O)=CC[C@H]2c2ccc(Cl)c(Cl)c2)cc1,32.1*,-2.8,i,-2.3,9.3
O=[N+]([O-])c1ccc2c(c1)oc1ccccc12,-9.7,11.7,i,-4.4,.
COc1cc(C2Nc3cccc4cccc(c34)N2)ccc1O,40.7*,13.8,i,-2.6,24.2
COc1ccc(OCCCCn2c(CO)nc3ccccc32)cc1,-7.5,9.4,i,0.5,.
O=C(Nc1ccc(F)cc1)N(Cc1ccco1)Cc1cc2cc3c(cc2[nH]c1=O)OCO3,-6.5,10.5,i,20.0,.
NC(=O)c1cc(NC(=O)c2ccc(NS(=O)(=O)c3cccs3)cc2)cc(C(N)=O)c1,9.4,1.4,3.1,4.1,.
O=C(NCc1ccc(OC(F)(F)F)cc1)C1CC(c2ccccc2C(F)(F)F)=NO1 (stereo not given),37.2*,-2.6,i,-1.3,4.9
SMILES,CCHF vOTU inh-1,GDH-TPI inh,Vc quorum ag,FBA Mtb inh,CCHF vOTU inh-2
CCOC(=O)CSc1nc2sc3c(c2c(=O)n1-c1ccc(OCC)cc1)CCN(C)C3,-1.0,19.3,i,1.9,.
O=C(CSc1ncn[nH]1)c1cc2ccccc2o1,-13.1,0.3,-0.9,-0.8,.
COc1ccc2noc3c2c1C(=O)c1ccccc1-3,63.5*,3.4,-0.7,-10.8,103.8*
CN1CCN(C(=O)CNC(=O)Cc2ccc(Cl)cc2)CC1,8.2,-1.9,-0.2,2.1,.
COc1ccc(COC(=O)Oc2ccc(CNC(C)=O)cc2OC)c([N+](=O)[O-])c1,-1.2,8.5,-0.4,-2.2,.
CC1CC(N(C(=O)c2ccccc2Cl)c2ccccc2)c2ccccc2N1 (stereo not given),8.8,3.0,i,0.3,.
CCCCCCSC1=C(C#N)C(=O)NC2(CCCCC2)S1,35.2*,12.8,-0.2,-6.2,-3.0
CC1CCN(C2=C(NS(=O)(=O)c3ccc(Br)cc3)C(=O)c3ccccc3C2=O)CC1,14.4,8.7,-0.2,0.8,.
Cc1nc(SCc2ccccc2)c([N+](=O)[O-])[nH]1,3.0,5.2,3.1,-6.4,.
Cc1ccc([C@H]2C(C(=O)O)=CC[C@@H](c3ccc(Cl)cc3)N2S(=O)(=O)c2ccc(C)cc2)cc1,33.4*,4.2,i,7.1,-0.4
O=C(Nc1ccc(F)cc1)C(c1ccnc2ccccc12)N1CCN(C(=O)c2ccco2)CC1 (stereo not given),6.8,.,.,.,.
O=C(NCc1ccccc1)c1nc2c(nnn2Cc2cccc(Cl)c2)c(=O)[nH]1,44.6*,-13.9,-1.6,-2.3,7.4
O=c1ncn(-c2ccccc2F)c2ncccc12,-0.1,5.8,11.1,-0.5,.
COC(=O)c1c(C)[nH]c(C(=O)C(C)OC(=O)C2CC(=O)N(CCc3ccccc3)C2)c1C (stereo not given),32.7*,3.6,-0.6,-0.7,-6.2
Cc1ccc([C@H]2C(C(=O)O)=CC[C@@H](c3ccc(C(C)C)cc3)N2S(=O)(=O)c2ccc(C)cc2)cc1,37.5*,18.8,-0.7,2.9,19.3
COc1cc(N=C2C(=O)N3c4c(cccc42)C(C)=CC3(C)C)cc(OC)c1,3.9,3.7,i,6.6,.
Cc1sc2ncnc(N3CCC(C(=O)NNC(=O)COc4ccc(Br)cc4)CC3)c2c1C,4.8,-1.7,i,-1.5,.
CCOc1ccc(NC(=O)NCc2ccco2)cc1,-0.1,2.9,-0.3,-3.4,.
O=C(Nc1ccc(O)cc1C(=O)O)c1ccc(NC(=O)c2ccco2)cc1,36.9*,10.4,-0.5,1.8,-3.4
O=c1oc2cc(O)c(Cl)cc2c2ccccc12,30.5*,17.8,i,5.1,-7.1
CN1CCS/C1=C\C=C1/SC(=S)N(CC(=O)O)C1=O,30.2*,2.5,i,-33.4,13.2
CCCCC[C@@H]1C=C(C(=O)O)[C@H](c2ccc(Cl)c(Cl)c2)N1S(=O)(=O)c1ccc(C)cc1,37.2*,-2.1,0.1,-1.2,21.0
CCCCCCCCN1C(=O)[C@@H](CC(=O)NCCCC)C[C@@]2(C(=O)OC)C1=C[C@H](COCc1ccccc1)O[C@@H]2C,28.9,.,.,.,.
